From PubChem BioAssay come the findings set out here.

A number with no mark means an inactive call. No rule for the calls is given here.

For this experiment, the target named is Pantothenate synthetase (Mycobacterium tuberculosis (strain ATCC 25618 / H37Rv)) (UniProt P9WIL5). The experiment can be described thus: Recombinant Mtb pantothenate synthetase (PanC) inhibitors, coupled enzyme, confirmatory (AID 375).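 Also: 0% = full reaction with vehicle and 100% = no enzyme background.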 As to conditions: coupled enzyme assay; at 10 µM, stronger effect = higher value.
Sequence of Pantothenate synthetase (Mycobacterium tuberculosis (strain ATCC 25618 / H37Rv)) (P9WIL5 whole entry, looked up): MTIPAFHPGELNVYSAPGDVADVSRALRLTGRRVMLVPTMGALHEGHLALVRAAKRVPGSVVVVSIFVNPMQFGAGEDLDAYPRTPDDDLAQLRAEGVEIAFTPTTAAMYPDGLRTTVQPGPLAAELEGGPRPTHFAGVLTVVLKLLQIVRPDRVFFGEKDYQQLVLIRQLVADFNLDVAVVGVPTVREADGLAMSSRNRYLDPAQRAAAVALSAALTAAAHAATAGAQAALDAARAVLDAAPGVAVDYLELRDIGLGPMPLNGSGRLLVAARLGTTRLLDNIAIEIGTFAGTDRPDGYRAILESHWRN
In the case of `COc1ccccc1CNC(=O)CCn1c(=O)[nH]c2ccsc2c1=O`, the inhibition is 2%. As to `O=C1NCCCc2c1no[n+]2[O-]`, the inhibition was 18%. For `CC(=O)c1cc(C#N)c(SCC(=O)OC(C)C)nc1C`, the inhibition is 4%. The value for `COc1cccc(C(=O)CN2CCC(NC(=O)NC3CCCCC3)CC2)c1` was 6%; that for `COc1cc(C)nc(OCCNC(=O)COc2ccc(Cl)cc2C)n1` was 5%; that for `C=CCSc1nc2c(c(=O)[nH]c(=O)n2C)n1C(C)C` was 0%. With `O=c1c2c3nc4ccccc4nc3n(CC3CCCO3)c2ncn1CCc1ccccc1` (stereo not given), the inhibition was 9%. As to `c1ccc(-c2nc3nonc3c3nc4ccccc4n23)cc1`, the inhibition was 2%. Turning to `COc1ccc2c(CC(=O)Nc3ccc(OC)c(NS(=O)(=O)c4ccc(F)cc4)c3)coc2c1`, the inhibition was 1%. With `CC(C)NCC(O)COc1ccc(CC(N)=O)cc1` (stereo not given), the inhibition is 0%. Turning to `COc1cc(C(=O)Nc2cccc(-c3nncn3C)c2)cc(OC)c1OC`, the inhibition was 0%. `Cc1ccc(C(c2sc3ncnn3c2O)N2CC(C)CC(C)C2)cc1` (stereo not given): the inhibition was 0%. The value for `COCC(=O)Nc1c(C(=O)Nc2ccccc2OC)oc2ccccc12` was 1%. The value for `O=C(O)c1ccc(-n2nc(C(F)(F)F)c3c2-c2ccoc2CC3)cc1` was 0%; that for `Cc1ccc(-c2csc3ncn(-n4c(C)ccc4C)c(=O)c23)o1` was 0%. Regarding `CCc1nc(NCCCN2CCOCC2)c2oc3ccccc3c2n1`, the inhibition was 2%. Under `COc1ccc(C2C(C(=O)NCCN3CCOCC3)c3ccccc3C(=O)N2C2CCCCC2)cc1` (stereo not given) stands 0%; under `Cc1ccc(-c2nc(N)n(C(=O)c3cccnc3)n2)cc1`, 0%. `CN1C(=O)CSc2ccc(NC(=O)N3CCN(c4ccccn4)CC3)cc21`: the inhibition is 8%. The value for `Nn1c(Cc2ccccc2F)nnc1SCC(=O)N1CC(=O)Nc2ccccc21` was 0%; that for `Cc1[nH]nc(-c2ccc(O)c(C)c2O)c1-c1cnn(-c2ccccc2)c1` was 0%; that for `Cc1nc2sc(C(c3cccc(F)c3)N3CCN(C(=O)c4ccco4)CC3)c(O)n2n1` (stereo not given) was 0%. Under `CC(=O)N1C(=O)C2(C(C#N)=C(N)Oc3cc(C)oc(=O)c32)c2ccccc21` (stereo not given) stands 0%; under `Cc1cccc(C)c1NC(=O)CC(NCc1ccco1)C(=O)O` (stereo not given), 0%; under `CCn1c(=O)n(CC(=O)NCc2ccccc2OC)c(=O)c2ccccc21`, 12%. The value for `O=C(O)COc1ccc(Oc2ccccc2)cc1` was 3%; that for `O=C(COc1ccccc1)N1CCN(C(=O)c2cccc(F)c2)CC1` was 1%; that for `O=C1CCCN1CCCNc1ncnc2c1[nH]c1ccc(Cl)cc12` was 9%.

As to `COc1ccccc1NC(=O)NC1(C(=O)N2CCC(O)CC2)CCCCC1`, the inhibition was 0%. `CCCc1nnc(SCC(=O)N2CCOCC2)n1Cc1ccco1`: the inhibition was 0%. For `CCOC(=O)c1cc2c(=O)n3cccc(C)c3nc2n(CCOC)c1=NC(=O)c1ccncc1`, the inhibition was 0%. In the case of `Cn1cc(NC(=O)c2cc(NC(=O)c3cc(NC=O)cn3C)cn2C)cc1C(=O)NCCC(=N)N`, the inhibition was 10%. Under `CCOc1ccc(Cl)cc1S(=O)(=O)N1CCCC1` stands 0%; under `CCOc1cccc(-c2nnc3sc(COc4ccc(OC)cc4)nn23)c1`, 4%. The value for `O=C(c1ccc2c(c1)[nH]c(=S)n1c3ccccc3nc21)N1CCN(c2ncccn2)CC1` was 8%. On to `c1ccc(-c2oc3ncnc(NCCN4CCOCC4)c3c2-c2ccccc2)cc1`, for which the inhibition was 4%. For `Cc1cc(C)nc(NC(=O)c2c(-c3c(Cl)cccc3Cl)noc2C)n1`, the inhibition is 2%.

`O=C1c2ccccc2C(=O)N1c1cccc(-c2nc3ccccc3o2)c1`: the inhibition was 7%.

Regarding `COc1ccc(C2C(C#N)=C(N)OC3=C2C(=O)CC(C)C3)c(OC)c1OC` (stereo not given), the inhibition was 0%.

`Fc1ccc(C(c2nnnn2Cc2ccco2)N2CCN(C3CCCCC3)CC2)cc1` (stereo not given): the inhibition was 0%.

The inhibition is how much of the control response was suppressed.
